# In PubChem BioAssay (NCI):
# About 83,000 compounds went through this panel and 20% of them were active in at least one assay; those are over-represented in the sample as a whole.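 Assay: single dose, 48 h. Readout: percent growth (0 = no net growth; negative = cell death). Active: <10.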 Active and inactive are the calls of the source.
# System: SW-620 colon
# Test: NCI-60 one-dose screen, 48 h (100 = growth as untreated, 0 = no growth, -100 = all killed)
# Settings: 10 µM unless noted
row,SMILES,growth
1,CC(C)(C)c1cc(C=O)cc(C(C)(C)C)c1O,97.7% (inactive)
2,COCCCN1CC(O)=C(c2nc(-c3ccc(C)cc3)cs2)C1=N,104% (inactive)
3,O=C(CCN1CCCC1)Nc1ccc2c(Nc3ccc(Br)cc3)c3ccccc3nc2c1,-64.8% (active)
4,O=C(Cn1c[n+](CC(=O)c2ccc(-c3ccccc3)cc2)c2ccccc21)Nc1cccc2cccnc12,36.1% (inactive)
5,CCN1Cc2nc3sc(C)c(C)c3c(=O)n2C=C1C,15.6% (inactive)
6,Cc1ccc(-n2c3c(c(-c4ccccc4)c2-c2ccccc2)C2=NCCN2C=N3)cc1,89.9% (inactive)
7,CCCCC[n+]1ccc(SCC(=O)N(C)c2ccc(Oc3ccccc3)cc2)c2ccccc21,86.4% (inactive)
8,COc1cc(OC)cc(C(=O)C[n+]2cccc3cc[nH]c32)c1,99.8% (inactive)
9,CCOC(=O)[C@@H]1CCCN(S(=O)(=O)c2ccc(S(=O)(=O)N(CC)CC)c(F)c2)C1,86.6% (inactive)
10,Cn1ccc2c1CC1CN(Cc3ccco3)C(=O)C1C2C(=O)O (centres undefined),98.7% (inactive)
11,O=C(NO)c1ccc(-n2nc(-c3ccccc3)c3ccccc32)cc1,41.2% (inactive)
12,COc1ccc(CC(C)=C(c2ccc(OCCN3CCCCCC3)cc2)c2ccc(OCCN3CCCCCC3)cc2)cc1,-90.5% (active)
13,Nc1n[nH]c2cccc(C#Cc3cccc(C(=O)Nc4cccc(C(F)(F)F)c4)c3)c12,55.9% (inactive)
14,Cc1ccc(C(=O)/C(=C/c2ccc([N+](=O)[O-])cc2)SCc2ccc(Cl)cc2)cc1,-52.1% (active)
